This is part of a sample that, as a whole, favours compounds with a hit. Of some 83,000 tested, about 20% had one in any assay.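 Activity criterion: percent growth below 10, measured after cells in 96-well plates were exposed to a single compound concentration for 48 hours.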 Values without a mark were called inactive. The source made the active and inactive calls.
system: HL-60(TB) leukemia; assay: NCI-60 one-dose screen, 48 h (100 = growth as untreated, 0 = no growth, -100 = all killed); conditions: 10 µM unless noted

SMILES | growth
O=c1oc2ccccc2cc1-c1nn(-c2ccccc2)cc1/C=N/Nc1nc(-c2ccccc2)c(N=Nc2ccccc2)s1 | 58.1%
N#Cc1c(-c2ccc(Cl)cc2)nc2c(c(-c3ccccc3)nn2-c2ccccc2)c1-c1ccc(O)cc1 | 32.8%
O=C(Nc1ccc(F)cc1)Nc1ccccc1CNc1nc(Nc2ccc(OCCN3CCCC3)cc2)ncc1Cl | -39.6% (active)
COC12C=C/C(=C(/C(=O)OCc3cncnc3)C(=O)CCCCCCCCC3(OC)C=C/C(=C(/C(=O)OCc4cncnc4)C(=O)CCCCCCCC1)O3)O2 | -27.4% (active)
COc1ccc2c(c1)/C(=C/c1c(-c3cc(OC)c(OC)c(OC)c3Br)nc3sccn13)C(=O)N2 | 77.1%
COc1ccc2[nH]c(=O)c3c4ccccc4cn3c2c1 | -28.4% (active)
COc1ccc(-c2cc(-c3nnc(SC/C(=N\O)c4ccccc4)n3-c3ccccc3)c3ccccc3n2)cc1 | 94.3%
CCCCNc1ccc2c3c1cccc3c(=O)n1c3ccccc3nc21 | 63.4%
C[C@@H]1CN(Cc2ccc(/C=C/c3n[nH]c4ccc5nc(-c6cn[nH]c6C(F)(F)F)c6c(c5c34)CCCC6)cc2)C[C@H](C)O1 | 46.7%
COCCCNC(=O)c1nnn2c1nc(N)c1cc(Cl)ccc12 | 93.7%
NC(=S)N/N=C/C(=O)O | 87.8%
CNC(=O)c1cc(Oc2ccc(NC(=O)Nc3ccc(Cl)c(OC4CCCCC4)c3)c(F)c2)ccn1 | 82.9%
COC(=O)[C@@H]1CCCN1C(=O)[C@@H]1CCCN1C(=O)[C@@H](Cc1c[nH]c2ccccc12)NC(=S)Nc1cc(C(F)(F)F)cc(C(F)(F)F)c1 | 11.1%
CO/C=C/C(=O)c1cc2cnc3c(=N)cc(NC(=O)C(C)C)c([nH]1)c23 | -0.789% (active)
Oc1ccc(CCC2CCCC(CCc3ccc(OCCF)cc3)N2)cc1 (stereo not given) | 82%
C[C@@]1(CO)[C@H](O)CC[C@@]2(C)[C@H]1CC[C@H]1C[C@@H]3C[C@@]12CC[C@@]3(O)COC(=O)CN | 3.18% (active)
COC1OC(COS(=O)OC)C(O)C(O)C1OS(=O)OC (stereo not given) | 82.6%
COc1ccc(-c2nc3ccccn3c2-c2nnc(-c3cc(OC)c(OC)c(OC)c3)o2)cc1 | 85.6%
COc1ccc(C(=O)c2cc(OC)c(OC)c(OC)c2)cc1/C=C/C(=O)c1ccc(F)cc1 | 93.2%
CCN(CC)C(=S)SCCO | 102%

SMILES | growth
O=C(/C=C/c1ccc(F)cc1)c1ccc(NC(=O)N2CCN(c3cc4c(cc3F)c(=O)c(C(=O)O)cn4C3CC3)CC2)cc1 | 98.1%
COc1ccc(C2=C/C(=C\c3ccccc3O)C(=O)N2Cc2ccccc2)cc1 | 40.9%
Clc1ccc2c(c1)nnn1c3ncccc3c(Br)c21 | 113%
CCOC(=N)CC(=O)Nc1cccc(C)c1Cl | 111%
NC1=NC(c2cccc(Br)c2)c2sc3ccc(Cl)cc3c2N1 (stereo not given) | 102%
CCN(CC)c1ccc2nc3ccc(N=Nc4ccc(N(C)C)cc4)cc3[n+](-c3ccccc3)c2c1 | -32.2% (active)
Nc1ccc(S(=O)(=O)Nc2cc(I)cc(I)c2)cc1 | -75% (active)
CS(=O)(=O)Nc1cncc(-c2ccc3ncnc(Nc4ccc(F)c(Cl)c4)c3c2)c1 | 6.11% (active)
CCOC(=O)CNC | 97.3%
O=C(CN1C(=O)S/C(=C\C(Cl)=C\c2ccccc2)C1=O)NC1C=CS(=O)(=O)C1 (stereo not given) | -5.2% (active)
COc1cc2nc(-c3ccc(C(F)(F)F)cc3)cc(OCCCN3CCOCC3)c2cc1OC | 32.5%
CC1=CCC[C@@H]2C1(C)CC[C@H](C)[C@@]2(C)CC1=CC(=O)C(SC(C)(C)C)=CC1=O (stereo not given in full) | 56.4%
COc1ccccc1/C=C1\COc2ccc(-c3ccccc3)cc2C1=O | -47.8% (active)
Cn1c(=O)c2c(nc(N/N=C/c3ccccc3Cl)n2C)n(C)c1=O | 91.6%
CS(=O)(=O)c1nnc(-c2ccccc2)s1 | 64.8%
CSc1nc2ncc([N+](=O)[O-])c(=O)n2[nH]1 | 106%
Cc1ccc(/C=C/C(=N/N=C(N)N)c2ccccc2)cc1 | 7.52% (active)
CCN(CCCCCCCCCCN1CC(=O)N(CCCCCCCCCCN(CC)Cc2ccccc2OC)CC1=O)Cc1ccccc1OC | -67.9% (active)
O=C(/C=C/C12c3ccccc3C(c3ccccc31)C1C(=O)NC(=O)C12)c1ccccn1 (stereo not given) | -11.5% (active)
O=C(CCl)N1c2ccccc2Sc2c1ccc1ccccc21 | 62.7%

From PubChem BioAssay (NCI)
